Results reported in PubChem BioAssay (NCI).
About 79,000 compounds went through this panel and 15% of them were active in at least one assay; those are over-represented in the sample as a whole. Values without a mark were called inactive. Active and inactive are the calls of the source. No stated cut-off is given here; in the data, active means growth inhibition above about 70%; inactive means the rest.

What was measured:
[1] = NCI Yeast Anticancer Drug Screen. Data for the rad50 strain (AID 155);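 further: 0% = growth of vehicle-only cultures of the same strain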; details: S. cerevisiae rad50 strain growth inhibition, active compounds read high
Outline: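 DNA repair mutant yeast, compound exposure, growth read-out; inhibition is taken relative to vehicle.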

[2] = NCI Yeast Anticancer Drug Screen. Data for the mec2-1 strain (AID 157); details: S. cerevisiae mec2-1 strain, active compounds read high
Outline: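 Vehicle-treated cultures served as reference for growth inhibition of compound-exposed mec2-1 yeast.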

[3] = NCI Yeast Anticancer Drug Screen. Data for the sgs1 mgt1 strain (AID 161);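 further: 0% = growth of cultures given vehicle only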; details: S. cerevisiae sgs1 mgt1 strain, active compounds read high
Outline: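 Test agents were incubated with a DNA-repair-mutant yeast strain. Growth was then read and compared against vehicle-treated controls.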

[4] = NCI Yeast Anticancer Drug Screen. Data for the cln2 rad14 strain (AID 165);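 further: 0% = growth equal to vehicle treated cultures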; details: S. cerevisiae cln2 rad14 strain, active compounds read high
Outline: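 Each compound was tested on cln2 rad14 yeast. Inhibition of growth was calculated against vehicle-exposed controls.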

[5] = NCI Yeast Anticancer Drug Screen. Data for the bub3 strain (AID 167); details: S. cerevisiae bub3 mutant strain, active compounds read high
Outline: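 In this screen, a yeast mutant lacking normal mitotic checkpoint function is challenged with compound. Relative growth versus vehicle gives the inhibition value.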

[6] = NCI Yeast Anticancer Drug Screen. Data for the mlh1 rad18 strain (AID 175); details: S. cerevisiae mlh1 rad18 strain growth inhibition, active compounds read high
Outline: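 Vehicle-treated cultures served as the reference for growth inhibition in a yeast strain carrying DNA damage repair alterations exposed to each compound.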

[7] = at 5.0 µM (retest, dose inferred, filed as 0.5)
[8] = at 50.0 µM (retest, dose inferred, filed as 5.0)

Compound	growth inhibition [1, 7]	growth inhibition [1, 8]	growth inhibition ([1]; at 50.0 µM)	growth inhibition [2, 7]	growth inhibition [2, 8]	growth inhibition ([2]; at 50.0 µM)	growth inhibition [3, 7]	growth inhibition [3, 8]	growth inhibition ([3]; at 50.0 µM)	growth inhibition [4, 7]	growth inhibition [4, 8]	growth inhibition ([4]; at 50.0 µM)	growth inhibition [5, 7]	growth inhibition [5, 8]	growth inhibition ([5]; at 50.0 µM)	growth inhibition [6, 7]	growth inhibition [6, 8]	growth inhibition ([6]; at 50.0 µM)
CSc1nnc(CCC(=O)Nc2c(C)cccc2C(C)(C)C)o1	-5%	1%	-2.5%	1%	4%	27.8%	-14%	25%	10.9%	4%	7%	49.6%	7%	7%	0.65%	-9%	-3%	1.65%
O=C(CBr)c1cccc(OC(=O)c2ccccc2)c1	91% (active)	99% (active)	44.2%	91% (active)	98% (active)	26.1%	100% (active)	99% (active)	68%	88% (active)	99% (active)	29.9%	99% (active)	99% (active)	56.2%	90% (active)	99% (active)	16.1%
N#CC(C#N)C(c1ccccc1)c1ccccc1	-4%	5%	13.1%	6%	20%	17.9%	1%	-41%	11%	-3%	-10%	-1.1%	0%	0%	1.75%	-1%	2%	10.5%
CCOC(=O)C(NNc1ccccc1)C(c1ccccc1)[P+](c1ccccc1)(c1ccccc1)c1ccccc1 (configuration not stated)	78% (active)	99% (active)	99.5% (active)	94% (active)	99% (active)	99.7% (active)	85% (active)	99% (active)	99.7% (active)	59%	99% (active)	99.5% (active)	91% (active)	99% (active)	99.4% (active)	95% (active)	99% (active)	99.7% (active)
CCN(CC)CCNc1ccc2ncn3c4c(OC)ccc(=O)c4c(O)c1c23	24%	96% (active)	25.4%	9%	65%	19.9%	3%	54%	22.6%	-1%	29%	-1.95%	9%	19%	-13.1%	9%	83% (active)	4.65%
CC12CCC(=O)C=C1CCC1C2C(O)CC2(C)C(c3csc(N)n3)CCC12 (configuration not stated)	58%	98% (active)	98.8% (active)	17%	98% (active)	96.8% (active)	49%	97% (active)	98% (active)	23%	90% (active)	94.5% (active)	27%	97% (active)	96.8% (active)	38%	96% (active)	96% (active)
COc1nc2c(ccn2C2OC(COC(C)=O)C(OC(C)=O)C(OC(C)=O)C2OC(C)=O)c(=O)n1C (configuration not stated)	2%	-2%	15.2%	1%	-4%	14.8%	-5%	-5%	4.45%	-2%	-3%	2.35%	-2%	-8%	-5.9%	1%	-2%	2.15%
CCN(CC)C(=S)n1c(=S)nc(N(CC)CC)sc1=S	57%	97% (active)	89.3% (active)	42%	98% (active)	92.2% (active)	63%	99% (active)	92.5% (active)	39%	86% (active)	88.9% (active)	54%	83% (active)	91.2% (active)	75% (active)	98% (active)	89.8% (active)
COC(=O)C(C#N)C(c1ccccc1)c1c[nH]c2ccccc12 (configuration not stated)	-3%	75% (active)	77.2% (active)	-4%	59%	16.3%	-5%	63%	55.7%	-52%	82% (active)	24.1%	-7%	71% (active)	-4.8%	-14%	89% (active)	71% (active)
